This passage reports binding signal results from PMC12136788.

B1: ENSG00000070961:be:win_601|CDS|ENSG00000070961|bound_else_gene|NA|bound_elsewhere_windowed (ssRNA)
RNA: GGGAGUUCUACAGUCCGACGAUCCAGGUCAUUCAGAUACCUGUAGCUGACAUUACUGUUGGAGAUAUUGCUCAAGUGAAAUAUGGUGAUCUUCUUCCAGCUGACGGCAUACUUAUUCAAGGCAACGAUCUUAAAAUUGAUGAACAACAGAGGAUUGAGCAUCA
B2: chr11:10770493:10770605:+|CDS|ENSG00000198730|unk|FALSE|unique (ssRNA)
RNA: GGGAGUUCUACAGUCCGACGAUCACAUGUGGCACCCAGUGAUACAGUUCUUAUGUUUAAUGUGGCCUUGGUCCUGCAAAGAUUAGCUACCUCUGUCCUGAAAGAUGAAAAAAGUAAUCUGAAGGAAGUACUUAAUGCUGUGAACAACAGAGGAUUGAGCAUCA
B3: chr1:51919672:51919773:-|3pUTR|ENSG00000169213|unk|FALSE|unique (ssRNA)
RNA: GGGAGUUCUACAGUCCGACGAUCUAUUCUUUGCCUGCCCCUGGGGUUCUCUGCAGAUGGUCCCAGUAAUAGAUACUCAGCACUAGACUAACAUAACAGGUCACUACACGGGUGCAGAAUCACUUUACAAAAGAAGACUCUGUUCAACAGAGGAUUGAGCAUCA
B4: ENSG00000107863:be:win_5751|CDS|ENSG00000107863|bound_else_gene|NA|bound_elsewhere_windowed (ssRNA)
RNA: GGGAGUUCUACAGUCCGACGAUCACCUGACCAAAUAAACGGAGAAAGCUUCCAGAACGUGAGCAAAAAUGCUAGUUCUGCAGCGAAUGCCCAACCUCAUAAACUGUCUGAAACCCCAGGCAGUAAAGCAGAGUUUCAUCCCUGCAACAGAGGAUUGAGCAUCA
B5: chr1:113685846:113685948:+|3pUTR|ENSG00000081026|unk|FALSE|unique (ssRNA)
RNA: GGGAGUUCUACAGUCCGACGAUCUAUAUACACUUGAGGUUCUGAUUAGAGAAAGAUCUGUAAAUUGCUCAUUAUUUUUUAUAUAGAUAUUUAAAAAAAACAGUUUAUGGCCUGCAUUUCUUUUACUGUCACAUUGGUUUAAUGCAACAGAGGAUUGAGCAUCA
B6: chr21:14485227:14485911:-|three_prime_utr|ENSG00000155307|control|control|control (ssRNA)
RNA: GGGAGUUCUACAGUCCGACGAUCCCCAACUAUAUAUCUACAGAUGCAUUCCAUUUUAACUCUUCUUGAGCUAAAACGUCAAAUAGGAGAGGAAGAUAAGAUAAAUAUUUGUAAAUAAAACCUAAAGUUUAAAUGUUUUAAUCUCAACAGAGGAUUGAGCAUCA
B7: chr2:158176520:158176661:-|CDS|ENSG00000153237|control|control|control (ssRNA)
RNA: GGGAGUUCUACAGUCCGACGAUCGCUGUUGUUGCUCAAUUUGAUCCUGUUAGAAUGAUGUCAGAUACAAUGGCAUCAAAAGCUAGAAUGGGCAUUGAAAUUGAAGAAGAAUUUAUUCUUCAAAAGCCACUCUUCACAUUGAAUCAACAGAGGAUUGAGCAUCA
B8: chr2:151248206:151248307:-|3pUTR|ENSG00000184898|msi1|FALSE|unique (ssRNA)
RNA: GGGAGUUCUACAGUCCGACGAUCUUUUUUUAAAGCAAAGAUUAAAUUCCCAUGUAAAACCUUCCUCCCUAUACAAAAAAGAAUAGCAGCAUUUUUAUCUUCAAUGACAAAGAAUUGAGUCCAAGAAAAUACUGUAUAAACCUUCAACAGAGGAUUGAGCAUCA
B9: chr14:55048714:55048815:+|3pUTR|ENSG00000180008|msi1|FALSE|bound_elsewhere (ssRNA)
RNA: GGGAGUUCUACAGUCCGACGAUCUUUCUAAUUUUGAACAGAUGACUCAGUCCUAAAUCUUUGCCUUUAUUUCCUAUAAAAUGUAGGUGAUACUUGUAACUCGACUUCCUGGAGUUAAUUCUUCAGCAAGAGGUGACCCUGGGACAACAGAGGAUUGAGCAUCA
B10: chr10:95311796:95311897:-|3pUTR|ENSG00000095637|unk|FALSE|unique (ssRNA)
RNA: GGGAGUUCUACAGUCCGACGAUCCAGACAUAGAUUUUUCUGUUCAUUUAUUUUUCUUCAUUGCAGUGGAUUGAUUUGAUAAAUAGAUGUGUUGAAUUACUACAUUUGCUGUACAUAUUAUUUAAUAAACUUUAUUCAGAAUUGCAACAGAGGAUUGAGCAUCA
B11: chr9:72354534:72354635:-|3pUTR|ENSG00000107372|msi1|total|mutant (ssRNA)
RNA: GGGAGUUCUACAGUCCGACGAUCGUCCCCGUUUUUACUUUUAUUCUUAAAGCAUUCAGUUUUGCUUUCAAUUUUAUGUACCUCCGUUCUGAGUCCGACCUGCAGAUGUGUACAGACCGUUCAUAUUUAUGUAUUGCACAUAAUCAACAGAGGAUUGAGCAUCA
B12: chr9:72354534:72354635:-|3pUTR|ENSG00000107372|msi1|FALSE|unique (ssRNA)
RNA: B11 RNA with C28U, C29A, C83U, C84A, C94U, C95A, C116U, C117A
B13: ENSG00000070961:be:win_5651|3pUTR|ENSG00000070961|bound_else_gene|NA|bound_elsewhere_windowed (ssRNA)
RNA: GGGAGUUCUACAGUCCGACGAUCGUUUCUAGUCUUGGUUUUGCCAUUAAUGUGCUGCAUGAUCUUGGGAAAAUCAUUUACCCUAAAUAAGGGUGGUGGACUAUCUUGAAGAACCCUUUCAACUCUAAAAAUUGACCCUAUCAACAACAGAGGAUUGAGCAUCA
B14: ENSG00000113300:stop:overlap|stop_codon|ENSG00000113300|stop_codon|NA|stop_codon (ssRNA)
RNA: GGGAGUUCUACAGUCCGACGAUCUGGAGCUCUUACUGCCUUUCCUGCCCCAAGUCAACGGCAUCCACCUUCCUGGCAGGAGGUAGUCAAGCACCUUCAGAGGACAGCCUUGAUUCACUUGUAAACUUGUGAAAAUCUGAACAUCAACAGAGGAUUGAGCAUCA

Numbering of substitutions follows the chain as printed. The full ranking holds about 5,800 sequences; the median of “enrichment r” is about 0.54, and the highest 2% start at about 16. The sample holds the highest values, similar sequences and a random draw of the others, so the mix is not that of the screen.

The target in the test is MSI1 full-length (mouse, UniProt Q61474 1-362). Nature of the test: nsRBNS (natural sequence RNA bind-n-seq); RBNS binding buffer (assumed for nsRBNS): 25 mM Tris pH 7.5, 150 mM KCl, 3 mM MgCl2, 0.01% Triton X-100, 500 ug/ml BSA, 20 U/ml SUPERase-In, 4 C; UNK is unkempt and MSI1 is Musashi-1; names of the RNAs are library labels; protein concentration not given here; high values mean tight binding.
MSI1 full-length, sequence (Q61474 whole entry): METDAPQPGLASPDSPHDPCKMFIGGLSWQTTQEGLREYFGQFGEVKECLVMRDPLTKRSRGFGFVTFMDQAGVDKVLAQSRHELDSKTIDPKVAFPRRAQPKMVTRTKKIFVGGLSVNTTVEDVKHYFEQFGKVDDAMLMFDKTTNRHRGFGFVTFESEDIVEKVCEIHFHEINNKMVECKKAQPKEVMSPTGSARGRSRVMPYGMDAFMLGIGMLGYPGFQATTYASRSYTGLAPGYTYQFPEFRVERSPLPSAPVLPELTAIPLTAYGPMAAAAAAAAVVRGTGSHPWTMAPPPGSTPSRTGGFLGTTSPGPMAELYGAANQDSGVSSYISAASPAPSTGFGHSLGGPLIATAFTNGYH
B1 displayed a binding signal of 0.234 enrichment R.

Molecule B2 gave a binding signal of 0.659 enrichment R.

Molecule B3 returned a binding signal of 0.896 enrichment R.

For the molecule B4, the binding signal was determined as 0.256 enrichment R.

In turn, B5 had a binding signal of 13.4 enrichment R.

Turning to B6, the binding signal was 1.2 enrichment R.

B7 had a binding signal of 0.406 enrichment R.

Consider B8, for which the binding signal came to 0.494 enrichment R.

B9 showed a binding signal of 0.258 enrichment R.

B10: the binding signal was found to be 2.8 enrichment R.

Molecule B11 returned a binding signal of 1.52 enrichment R.

Regarding B12, the binding signal came to 42.6 enrichment R.

The molecule B13 gave a binding signal of 0.357 enrichment R.

Molecule B14 yielded a binding signal of 38.7 enrichment R.
